Assay results from PubChem BioAssay (NCI).
The panel holds about 79,000 compounds, 15% with a hit somewhere; the sample as a whole holds those more often. A number with no mark means an inactive call. The source made the active and inactive calls. No stated cut-off is given here; in the data, active means growth inhibition above about 70%; inactive means the rest.

Assay: NCI Yeast Anticancer Drug Screen. Data for the sgs1 mgt1 strain (AID 161);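 further: 0% = growth of cultures given vehicle only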
Details: S. cerevisiae sgs1 mgt1 strain, at 50.0 µM, active compounds read high
Procedure, shortened: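 Inhibition of yeast growth, normalised to vehicle-treated controls, is reported for a strain bearing genetic alterations in DNA damage repair.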

Row | Compound | growth inhibition [%]
1 | C[N+](C)(C)CC(=O)N/N=C(/C=C/c1ccccc1)CC1OC(=O)c2ccccc21 (stereo not given) | -3.5
2 | CC(C)(C)OC(=O)Cc1c[nH]c2ccccc12 | -9.45
3 | CCOC(=O)c1noc(Oc2ccc(Cl)cc2Cl)n1 | -10.8
4 | CCN(CC)C(=O)N1C=CC(C)C=C1 | -15.4
5 | Cc1cc(C)c([N+](=O)[O-])cc1[N+](=O)[O-] | 9.45
6 | CNC(=O)Nc1ccc(Cl)cc1C(=O)O | -15.7
7 | CC(=O)Nc1ccc(S(=O)(=O)NNC(=O)NNS(=O)(=O)c2ccc(NC(C)=O)cc2)cc1 | -11.5
8 | CC(=O)Nc1ccc(C(=O)NN2C(=O)C(Cl)C2c2ccccc2)cc1 (stereo not given) | -49.4
9 | N#CC(C#N)=CN1CCCCC1 | -12.1
10 | C1CSC[C@H]2COC[C@@H](CSCCS1)S2 | -2.55
11 | COC(=O)CC1(O)C=C(C)C(=O)c2ccccc21 (stereo not given) | -19.2
12 | Nc1ccc(F)cc1C(F)(F)F | -4.55
13 | O=C(c1ccc(O)c(C(=O)O)c1)c1ccc(O)c(C(=O)O)c1 | -5.3
14 | COC(=O)/C(C#N)=C1\CCC(OC)N1 (stereo not given) | -21.2
15 | CC(=O)NC1=C/C(=C/COC(C)=O)OC1=O | 11.8
16 | C=C1C(=C)C2C=CC1C1C3C(c4ccccn4)=NN=C(c4ccccn4)C3C21 (stereo not given) | 68.8
17 | Nc1nc(N)c(N=Nc2ccc(S(=O)(=O)NC(=O)c3ccccc3)cc2)c(=O)[nH]1 | -6.9
18 | CN(C)c1ccccc1CCCCCBr | 5.5
19 | O=C1[C@@H](c2ccc(Cl)cc2)[C@H]2CC=C[C@H]2N1O | -13.8
20 | COc1cc(C(=O)CCCC(=O)O)cc(OC)c1OC | 19.6
21 | C=C(C)/C=C/S(=O)c1ccccc1 (stereo not given) | 10.3
22 | Cc1ccc(C(=O)c2ccccc2)cc1C[N+](C)(C)C | 10.3
23 | COc1ccc2c(c1)C(=O)CC(C(N)=O)C2 (stereo not given) | -29.9
24 | [N-]=[N+]=Nc1c(Cc2ccccc2)c(Cl)nc2ccccc12 | 62.5
25 | COc1ccc(C2CC(c3ccccc3)=Nc3ccccc3S2)cc1OC (stereo not given) | 11.7

Assay: NCI Yeast Anticancer Drug Screen. Data for the cln2 rad14 strain (AID 165);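 further: 0% = growth equal to vehicle treated cultures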
Details: S. cerevisiae cln2 rad14 strain, at 50.0 µM, active compounds read high
Procedure, shortened: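 Each compound was tested on cln2 rad14 yeast. Inhibition of growth was calculated against vehicle-exposed controls.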

Row | Compound | growth inhibition
26 | C=CCCC(C)(C(=O)OCC)C(=O)OCC | -30.3%
27 | C(CCC[Si]12OCCN(CCO1)CCO2)CC[Si]12OCCN(CCO1)CCO2 | 11.9%
28 | C=C1C2CC[C@@]3(CC[C@@H]4[C@@]5(C)CCC[C@@]4(CN4CCO[C@H]45)[C@@H]3C2)[C@@H]1O | 25.9%
29 | CCC(C)C(N)C1=NC(C(=O)NC(CC(C)C)C(=O)NC(CCC(=O)O)C(=O)NC(C(=O)NC2CCCCNC(=O)C(CC(N)=O)NC(=O)C(CC(=O)O)NC(=O)C(Cc3cnc[nH]3)NC(=O)C(Cc3ccccc3)NC(=O)C(C(C)CC)NC(=O)C(CCCN)NC2=O)C(C)CC)CS1 (stereo not given) | 25.6%
30 | NC(=S)Cc1ccccn1 | -19.1%
31 | Cc1ccc(/C=N/NC(N)=S)c(C)c1 | -30.9%
32 | CCOC(=O)CC(C)C(C(=O)OCC)C(=O)OCC (stereo not given) | 4.15%
33 | CN(C)c1nc(=NCc2ccncc2)ss1 | -45.4%
34 | CN(C)C(=O)Sc1ccc(N(C)C)cc1 | -25.2%
35 | Cc1nc(C)c(N2CCN(S(=O)(=O)N(Cc3ccccc3)Cc3ccccc3)CC2)c(=O)[nH]1 | 3.85%
36 | CCCC1SCC(C)(C)NC1=O (stereo not given) | -18.4%
37 | CCCCCCP(=O)(CCCCCC)C1CCCCC1 | 97.6% (active)
38 | Clc1ccc(-c2nnc(-c3ccc4ccccc4c3)o2)cc1Cl | 11.8%
39 | Nc1ccc(S(=O)(=O)Nc2nc3ccccc3nc2Nc2ccc(S(N)(=O)=O)cc2)cc1 | -13.7%
40 | O=S1(=O)CCC(Br)c2ccccc2C1 (stereo not given) | 14.2%
41 | C[N+](C)(C)CC(=O)N/N=C(/C=C/c1ccccc1)CC1OC(=O)c2ccccc21 (stereo not given) | 16.2%
42 | CC(C)(C)OC(=O)Cc1c[nH]c2ccccc12 | -19.1%
43 | CCOC(=O)c1noc(Oc2ccc(Cl)cc2Cl)n1 | -4.35%
44 | CCN(CC)C(=O)N1C=CC(C)C=C1 | -43.1%
45 | Cc1cc(C)c([N+](=O)[O-])cc1[N+](=O)[O-] | -1.25%

Row | Compound | growth inhibition
46 | CNC(=O)Nc1ccc(Cl)cc1C(=O)O | -72.2%
47 | CC(=O)Nc1ccc(S(=O)(=O)NNC(=O)NNS(=O)(=O)c2ccc(NC(C)=O)cc2)cc1 | 2.5%
48 | CC(=O)Nc1ccc(C(=O)NN2C(=O)C(Cl)C2c2ccccc2)cc1 (stereo not given) | -10.2%
49 | N#CC(C#N)=CN1CCCCC1 | 17.6%
50 | C1CSC[C@H]2COC[C@@H](CSCCS1)S2 | 18.9%
51 | COC(=O)CC1(O)C=C(C)C(=O)c2ccccc21 (stereo not given) | -19%
52 | Nc1ccc(F)cc1C(F)(F)F | -7.75%
53 | O=C(c1ccc(O)c(C(=O)O)c1)c1ccc(O)c(C(=O)O)c1 | -0.7%
54 | COC(=O)/C(C#N)=C1\CCC(OC)N1 (stereo not given) | 3.7%
55 | CC(=O)NC1=C/C(=C/COC(C)=O)OC1=O | -57%
56 | C=C1C(=C)C2C=CC1C1C3C(c4ccccn4)=NN=C(c4ccccn4)C3C21 (stereo not given) | 74.5% (active)
57 | Nc1nc(N)c(N=Nc2ccc(S(=O)(=O)NC(=O)c3ccccc3)cc2)c(=O)[nH]1 | -9.35%
58 | CN(C)c1ccccc1CCCCCBr | -37.1%
59 | O=C1[C@@H](c2ccc(Cl)cc2)[C@H]2CC=C[C@H]2N1O | 15.4%
60 | COc1cc(C(=O)CCCC(=O)O)cc(OC)c1OC | 5.85%
61 | C=C(C)/C=C/S(=O)c1ccccc1 (stereo not given) | -5.35%
62 | Cc1ccc(C(=O)c2ccccc2)cc1C[N+](C)(C)C | 12%
63 | COc1ccc2c(c1)C(=O)CC(C(N)=O)C2 (stereo not given) | 3.6%
64 | [N-]=[N+]=Nc1c(Cc2ccccc2)c(Cl)nc2ccccc12 | 53.7%
65 | COc1ccc(C2CC(c3ccccc3)=Nc3ccccc3S2)cc1OC (stereo not given) | 4.15%
